The source made the active and inactive calls. How the source made its calls: active means hit-call score of the fitted dose curve at least 0.9, where 1 is the maximum; inactive means score below 0.9.
What was measured:
Conditions in all cases: mRNA level, 48 h; actives raise or lower the signal
[1] = read-out: Cytochrome P450 (CYP1A2), CYP1A2 (gene 1544); experiment: LTEA_HepaRG_CYP1A2: Life Technologies and Expression Analysis (LTEA) Assay for Cytochrome P450 (CYP1A2) using HepaRG (AID 2283479)
Method in brief: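 CYP1A2 transcript induction or loss, quantified by Fluidigm qRT-PCR against three housekeeping genes, was fitted bidirectionally against 0.5% DMSO controls. Human HepaRG cells received eight half-log concentrations from 100 uM over 48 h.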

[2] = read-out: cysteine-aspartic acid protease (CASP8), CASP8 (gene 841); experiment: LTEA_HepaRG_CASP8: Life Technologies and Expression Analysis (LTEA) Assay for cysteine-aspartic acid protease (CASP8) using HepaRG (AID 2283480)
Method in brief: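 CASP8 transcript measured by TaqMan qRT-PCR with ACTB/GAPDH/POLR2A normalization, after 48 h chemical exposure of HepaRG cells in serum-free induction medium. Eight concentrations, top 100 uM, half-log steps, 0.5% DMSO vehicle; fits in both directions versus DMSO.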

[3] = read-out: Cytochrome P450 (CYP2B6), CYP2B6 (gene 1555); experiment: LTEA_HepaRG_CYP2B6: Life Technologies and Expression Analysis (LTEA) Assay for Cytochrome P450 (CYP2B6) using HepaRG (AID 2283481)
Method in brief: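 HepaRG cells plated 48 h, switched to serum-free induction medium, then dosed 48 h (8 points, half-log from 100 uM, 0.5% DMSO). RNA isolated; CYP2B6 expression measured by qRT-PCR; gain or loss fitted relative to DMSO.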

[4] = read-out: Cytochrome P450 2C19 (Homo sapiens) (UniProt P33261); experiment: LTEA_HepaRG_CYP2C19: Life Technologies and Expression Analysis (LTEA) Assay for CYP2C19 using HepaRG (AID 2283482)
Method in brief: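 Transcript levels of CYP2C19 were quantified by qRT-PCR after HepaRG cells were treated for 48 hours with test chemicals up to 100 uM (eight half-log concentrations, 0.5% DMSO vehicle). Gain or loss of signal was fitted relative to DMSO.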

CYP2C9 (gene 1559) = experiment: LTEA_HepaRG_CYP2C9: Life Technologies and Expression Analysis (LTEA) Assay for CYP2C9 using HepaRG (AID 2283484)
Method in brief: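 CYP2C9 transcript level, quantified by TaqMan qRT-PCR against three housekeeping genes, was fitted bidirectionally relative to 0.5% DMSO. HepaRG cultures were treated 48 h, in duplicate, at eight half-log concentrations topping at 100 uM.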

CYP2E1 (gene 1571) = experiment: LTEA_HepaRG_CYP2E1: Life Technologies and Expression Analysis (LTEA) Assay for CYP2E1 using HepaRG (AID 2283485)
Method in brief: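 Assay uses 48 h exposure of HepaRG hepatic cells, eight concentrations to 100 uM. Expression of CYP2E1 is quantified by TaqMan qRT-PCR with ACTB, GAPDH and POLR2A normalization; curves fitted in both directions relative to vehicle.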

CYP4A11 (gene 1579) = experiment: LTEA_HepaRG_CYP4A11: Life Technologies and Expression Analysis (LTEA) Assay for CYP4A11 using HepaRG (AID 2283486)
Method in brief: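 HepaRG, 48 h chem exposure, 8 conc (100 uM top, half-log), 0.5% DMSO vehicle; qRT-PCR readout, housekeeping-gene normalized; bidirectional curve fit vs DMSO baseline.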

[5] = read-out: DNA damage-inducible transcript 3 (DDIT3), DDIT3 (gene 1649); experiment: LTEA_HepaRG_DDIT3: Life Technologies and Expression Analysis (LTEA) Assay for DNA damage-inducible transcript 3 (DDIT3) using HepaRG (AID 2283488)
Method in brief: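 Eight-point concentration-response (100 uM highest, half-log dilutions) in HepaRG, 48 h, duplicate wells. Endpoint: qRT-PCR mRNA, normalized (ACTB, GAPDH, POLR2A), bidirectional fitting with DMSO as baseline.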

[6] = read-out: Pro-epidermal growth factor (Homo sapiens) (UniProt P01133); experiment: LTEA_HepaRG_EGF: Life Technologies and Expression Analysis (LTEA) Assay for Epidermal growth factor (EGF) using HepaRG (AID 2283489)
Method in brief: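 HepaRG, 48 h dosing, 100 uM top, half-log x8, 0.5% DMSO. Readout: TaqMan qRT-PCR (Fluidigm array), housekeeping-normalized. Gain or loss of signal fit vs DMSO.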

[7] = read-out: Early growth response protein 1 (EGR1) transcription factor, EGR1 (gene 1958); experiment: LTEA_HepaRG_EGR1: Life Technologies and Expression Analysis (LTEA) Assay for Early growth response protein 1 (EGR1) transcription factor using HepaRG (AID 2283490)
Method in brief: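 EGR1 transcript levels quantified by qRT-PCR (Fluidigm arrays) against three housekeeping genes after 48 h chemical exposure of HepaRG cells. Eight-point half-log series topping at 100 uM, 0.5% DMSO vehicle, analyzed for gain or loss.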

[8] = read-out: Ezrin (EZR), EZR (gene 7430); experiment: LTEA_HepaRG_EZR: Life Technologies and Expression Analysis (LTEA) Assay for Ezrin (EZR) using HepaRG (AID 2283491)
Method in brief: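 Differentiated human HepaRG cells, 48 h after plating, were exposed in serum-free induction medium for 48 hours to eight half-log concentrations up to 100 uM in 0.5% DMSO. EZR mRNA was measured by TaqMan qRT-PCR, normalized to ACTB, GAPDH and POLR2A, and fitted bidirectionally against DMSO.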

CYP3A5 (gene 1577) = experiment: LTEA_HepaRG_CYP3A5: Life Technologies and Expression Analysis (LTEA) Assay for CYP3A5 using HepaRG (AID 2283493)
Method in brief: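 Readout was CYP3A5 mRNA by qRT-PCR. HepaRG cultures were exposed for 48 h in serum-free induction medium to chemicals at up to 100 uM, and responses were fitted in both directions relative to DMSO vehicle.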

[9] = read-out: Fatty Acid-Binding Protein 1 (FABP1), FABP1 (gene 2168); experiment: LTEA_HepaRG_FABP1: Life Technologies and Expression Analysis (LTEA) Assay for Fatty Acid-Binding Protein 1 (FABP1) using HepaRG (AID 2283494)
Method in brief: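 FABP1 expression by TaqMan qRT-PCR, normalised to three housekeeping genes, in HepaRG cells after 48 h chemical treatment. Eight-point half-log series topping at 100 uM in 0.5% DMSO, duplicates; gain or loss fitted relative to vehicle.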

[10] = read-out: Cytochrome P450 4A22 (Homo sapiens) (UniProt Q5TCH4); experiment: LTEA_HepaRG_CYP4A22: Life Technologies and Expression Analysis (LTEA) Assay for Cytochrome P450 4A22 (CYP4A22) using HepaRG (AID 2283495)
Method in brief: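 Readout is CYP4A22 transcript induction or loss, quantified by qRT-PCR and normalized to ACTB, GAPDH and POLR2A. Human HepaRG cells receive test chemicals for 48 h at eight half-log concentrations from 100 uM in 0.5% DMSO.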

[11] = read-out: Cytochrome P450 7A1 (Homo sapiens) (UniProt P22680); experiment: LTEA_HepaRG_CYP7A1: Life Technologies and Expression Analysis (LTEA) Assay for Cytochrome P450 7A1 (CYP7A1) using HepaRG (AID 2283496)
Method in brief: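 Using 0.5% DMSO as vehicle and baseline, chemicals were tested in duplicate over an 8-point range from 100 uM on HepaRG cells for 48 h; qRT-PCR signals were normalised to ACTB, GAPDH and POLR2A.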

[12] = read-out: Glutathione S-Transferase (GSTA2), GSTA2 (gene 2939); experiment: LTEA_HepaRG_GSTA2: Life Technologies and Expression Analysis (LTEA) Assay for Glutathione S-Transferase (GSTA2) using HepaRG (AID 2283497)
Method in brief: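 GSTA2 transcript levels came from Fluidigm TaqMan qRT-PCR normalized to three housekeeping genes, fitted in both directions against DMSO. HepaRG cultures received chemicals for 48 h in serum-free induction medium (0.5% DMSO), 8 half-log concentrations up to 100 uM, duplicate.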

[13] = read-out: Glutamate-cysteine ligase catalytic (GCLC), GCLC (gene 2729); experiment: LTEA_HepaRG_GCLC: Life Technologies and Expression Analysis (LTEA) Assay for Glutamate-cysteine ligase catalytic (GCLC) using HepaRG (AID 2283498)
Method in brief: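 Expression by TaqMan qRT-PCR, normalized to three housekeeping genes (ACTB, GAPDH, POLR2A), with up- or down-regulation fitted against DMSO. HepaRG cells dosed in duplicate for 48 h with 8 half-log concentrations up to 100 uM, vehicle 0.5% DMSO.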

[14] = read-out: growth arrest and DNA damage 45 (GADD45G), GADD45G (gene 10912); experiment: LTEA_HepaRG_GADD45G: Life Technologies and Expression Analysis (LTEA) Assay for growth arrest and DNA damage 45 (GADD45G) using HepaRG (AID 2283499)
Method in brief: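 Gain or loss of GADD45G mRNA, quantified by TaqMan qRT-PCR against three housekeeping genes, is fitted in both directions relative to 0.5% DMSO. Human HepaRG cultures receive test chemical for 48 h at up to 100 uM.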

[15] = read-out: Cytochrome P450 3A4 (Homo sapiens) (UniProt P08684); experiment: LTEA_HepaRG_CYP3A4: Life Technologies and Expression Analysis (LTEA) Assay for CYP3A4 using HepaRG (AID 2283487)
Method in brief: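 Differentiated HepaRG cells in serum-free induction medium exposed in duplicate for 48 h to 8 half-log concentrations up to 100 uM in 0.5% DMSO. CYP3A4 mRNA measured by qRT-PCR normalized to ACTB, GAPDH and POLR2A; bidirectional fit versus DMSO.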

[16] = read-out: Cytochrome P450 3A7 (Homo sapiens) (UniProt P24462); experiment: LTEA_HepaRG_CYP3A7: Life Technologies and Expression Analysis (LTEA) Assay for CYP3A7 using HepaRG (AID 2283492)
Method in brief: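 Human HepaRG liver cells, 48 h post-plating, switched to serum-free induction medium and exposed in duplicate for 48 h. Dosing: 100 uM top, half-log dilutions, 8 points, 0.5% DMSO vehicle. Read-out: CYP3A7 mRNA, gain or loss fitted against DMSO baseline.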

Measured: AC50

Chain of Cytochrome P450 3A7 (Homo sapiens) (P24462 whole entry, looked up): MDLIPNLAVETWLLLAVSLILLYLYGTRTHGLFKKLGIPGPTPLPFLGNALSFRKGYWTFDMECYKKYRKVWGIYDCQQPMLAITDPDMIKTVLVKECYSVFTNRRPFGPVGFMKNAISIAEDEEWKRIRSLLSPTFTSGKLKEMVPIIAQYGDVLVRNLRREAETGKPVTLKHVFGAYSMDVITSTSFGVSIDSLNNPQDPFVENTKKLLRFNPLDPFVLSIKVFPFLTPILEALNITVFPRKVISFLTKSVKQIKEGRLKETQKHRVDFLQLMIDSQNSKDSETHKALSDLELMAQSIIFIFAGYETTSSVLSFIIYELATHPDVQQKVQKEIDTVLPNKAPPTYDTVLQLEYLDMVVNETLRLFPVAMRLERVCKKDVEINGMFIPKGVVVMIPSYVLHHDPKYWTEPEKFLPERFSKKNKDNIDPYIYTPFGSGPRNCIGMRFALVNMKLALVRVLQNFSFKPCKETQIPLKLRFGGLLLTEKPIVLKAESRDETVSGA
Chain of Cytochrome P450 2C19 (Homo sapiens) (P33261 whole entry, looked up): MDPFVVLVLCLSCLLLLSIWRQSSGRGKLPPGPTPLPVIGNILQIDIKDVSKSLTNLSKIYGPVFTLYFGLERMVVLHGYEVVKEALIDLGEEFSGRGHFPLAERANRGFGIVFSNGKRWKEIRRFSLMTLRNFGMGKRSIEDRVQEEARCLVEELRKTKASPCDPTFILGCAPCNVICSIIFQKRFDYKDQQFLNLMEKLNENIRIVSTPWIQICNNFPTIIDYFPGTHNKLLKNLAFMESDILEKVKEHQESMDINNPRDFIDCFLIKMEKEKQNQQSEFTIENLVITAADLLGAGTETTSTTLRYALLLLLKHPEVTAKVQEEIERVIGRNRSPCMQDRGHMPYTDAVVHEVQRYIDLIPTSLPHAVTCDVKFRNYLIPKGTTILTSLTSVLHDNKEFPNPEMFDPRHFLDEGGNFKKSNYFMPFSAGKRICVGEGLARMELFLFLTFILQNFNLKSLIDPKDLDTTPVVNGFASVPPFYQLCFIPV
Chain of Cytochrome P450 3A4 (Homo sapiens) (P08684 whole entry, looked up): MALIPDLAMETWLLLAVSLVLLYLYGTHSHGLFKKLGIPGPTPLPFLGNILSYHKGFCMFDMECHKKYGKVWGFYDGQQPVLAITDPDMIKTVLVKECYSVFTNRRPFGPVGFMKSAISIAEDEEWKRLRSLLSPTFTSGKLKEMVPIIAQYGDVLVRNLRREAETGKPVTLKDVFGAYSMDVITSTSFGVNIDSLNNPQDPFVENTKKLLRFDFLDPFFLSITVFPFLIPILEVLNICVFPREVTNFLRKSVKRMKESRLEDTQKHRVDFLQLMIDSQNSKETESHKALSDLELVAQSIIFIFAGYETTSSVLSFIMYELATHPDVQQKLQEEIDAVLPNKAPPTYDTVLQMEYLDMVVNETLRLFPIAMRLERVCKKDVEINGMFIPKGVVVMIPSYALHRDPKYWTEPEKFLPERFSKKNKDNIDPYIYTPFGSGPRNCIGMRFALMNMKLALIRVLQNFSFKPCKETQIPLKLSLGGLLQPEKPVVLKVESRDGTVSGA

CCC(=O)C(CC(C)N(C)C)(c1ccccc1)c1ccccc1 (stereo unspecified)
active: [1] 36.2 µM | [3] 2.41 µM | [4] 10.1 µM | CYP2E1 (gene 1571) 36.2 µM | [5] 36.2 µM
not listed: [15] | [16]
inactive: all other assays above

C[C@@H]1C[C@@H]([C@H](O)CC2CC(=O)NC(=O)C2)C(=O)[C@@H](C)C1
inactive: [5]
active: [2] 79.9 µM | [6] 2.36 µM | [7] 91.8 µM | [8] 10.8 µM | [9] 13.2 µM | [12] 26.6 µM | [13] 33.3 µM | [14] 2.24 µM

CC(C)(c1ccccc1)c1ccc(O)c(C(C)(C)c2ccccc2)c1
inactive: [1] | [2] | [5] | [8] | CYP3A5 (gene 1577) | [12] | [13] | [14]
active: [3] 11.9 µM | [4] 83.2 µM | CYP2C9 (gene 1559) 85.4 µM | CYP2E1 (gene 1571) 62.4 µM | CYP4A11 (gene 1579) 73.4 µM | [15] 12.3 µM | [6] 29.4 µM | [7] 72.1 µM | [16] 80.8 µM | [9] 48.7 µM | [10] 70.4 µM | [11] 58.2 µM

O=C1C2(Cl)C3(Cl)C4(Cl)C(Cl)(Cl)C5(Cl)C3(Cl)C1(Cl)C5(Cl)C24Cl (stereo unspecified)
inactive: [2] | [15] | [6] | [16]
active: [1] 8.79 µM | [3] 93.5 µM | [4] 26.4 µM | CYP2C9 (gene 1559) 94.1 µM | CYP2E1 (gene 1571) 13.2 µM | CYP4A11 (gene 1579) 22.8 µM | [5] 89.4 µM | [7] 95.5 µM | [8] 91.3 µM | CYP3A5 (gene 1577) 92.4 µM | [9] 93.5 µM | [10] 24.1 µM | [11] 20.6 µM | [12] 22.9 µM | [13] 93.3 µM | [14] 59 µM

O=[N+]([O-])c1ccc(O)c([N+](=O)[O-])c1
active: [1] 17.2 µM | [2] 22.3 µM | [3] 16 µM | [4] 19.5 µM | CYP2C9 (gene 1559) 21.8 µM | CYP2E1 (gene 1571) 20.5 µM | CYP4A11 (gene 1579) 31.5 µM | [15] 22.2 µM | [5] 89.7 µM | [6] 12.9 µM | [7] 12.5 µM | [16] 16.4 µM | CYP3A5 (gene 1577) 10.6 µM | [9] 18.7 µM | [10] 27.8 µM | [11] 25.6 µM | [12] 17 µM | [14] 90.6 µM
inactive: [8]

CCN1CCC2(CC1)COc1cc3c(cc12)N(C(=O)c1ccc(-c2ccc(-c4nnc(C)o4)cc2C)cc1)CC3
inactive: [1] | [6] | [8] | [16] | [10] | [11]
active: [2] 21.8 µM | [3] 28.3 µM | [4] 21.9 µM | CYP2C9 (gene 1559) 21.4 µM | CYP2E1 (gene 1571) 17.7 µM | CYP4A11 (gene 1579) 46.8 µM | [15] 28 µM | [5] 11.6 µM | [7] 11.9 µM | CYP3A5 (gene 1577) 16 µM | [9] 21.9 µM | [12] 75.2 µM | [13] 25.4 µM | [14] 74 µM

CCC(C)(C)c1ccc(O)c(C(C)(C)CC)c1
active: [1] 80.4 µM
inactive: all other assays above

CN(C)N=O
inactive: all assays above
